Experimental data: PubChem BioAssay (NCI)
About 83,000 compounds went through this panel and 20% of them were active in at least one assay; those are over-represented in the sample as a whole.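 The endpoint reported here, percent growth, reads 100 for growth as untreated, 0 for no net growth and -100 for all cells dead.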 Values without a mark were called inactive. The source made the active and inactive calls. Rule for the calls: active = growth percent below 10; inactive = the rest.

Experiments:
Test in all cases: NCI-60 one-dose screen, 48 h (100 = growth as untreated, 0 = no growth, -100 = all killed)
Details in all cases: 10 µM unless noted
SK-MEL-2 melanoma = system: SK-MEL-2 melanoma
EKVX NSCLC = system: EKVX NSCLC
SN12C renal = system: SN12C renal
UO-31 renal = system: UO-31 renal
TK-10 renal = system: TK-10 renal
ACHN renal = system: ACHN renal
CAKI-1 renal = system: CAKI-1 renal
A498 renal = system: A498 renal
CCRF-CEM leukemia = system: CCRF-CEM leukemia
MOLT-4 leukemia = system: MOLT-4 leukemia
SR leukemia = system: SR leukemia
OVCAR-8 ovarian = system: OVCAR-8 ovarian
OVCAR-5 ovarian = system: OVCAR-5 ovarian
OVCAR-4 ovarian = system: OVCAR-4 ovarian
SK-OV-3 ovarian = system: SK-OV-3 ovarian
IGROV1 ovarian = system: IGROV1 ovarian
OVCAR-3 ovarian = system: OVCAR-3 ovarian
HS 578T breast = system: HS 578T breast
NCI/ADR-RES ovarian = system: NCI/ADR-RES ovarian

Row | Compound | growth (SK-MEL-2 melanoma) | growth (EKVX NSCLC) | growth (SN12C renal) | growth (UO-31 renal) | growth (TK-10 renal) | growth (ACHN renal) | growth (CAKI-1 renal) | growth (A498 renal) | growth (CCRF-CEM leukemia) | growth (MOLT-4 leukemia) | growth (SR leukemia) | growth (OVCAR-8 ovarian) | growth (OVCAR-5 ovarian) | growth (OVCAR-4 ovarian) | growth (SK-OV-3 ovarian) | growth (IGROV1 ovarian) | growth (OVCAR-3 ovarian) | growth (HS 578T breast) | growth (NCI/ADR-RES ovarian)
1 | COc1ccc(OC)c(/C=C2\Oc3cc(OCCN4CCC(Cc5ccccc5)CC4)ccc3C2=O)c1 | 105% | 75.6% | 80.8% | 53.8% | 97.7% | 99.7% | 61.4% | 88.6% | 75.6% | 62.4% | 2.46% (active) | 78% | 92.1% | 93.8% | 93.3% | 76.2% | 89.8% | 82.2% | 80.2%
2 | O=c1c2cc(F)ccc2sc2c(NCCO)nc3ccccc3c12 | 102% | 83.3% | 98.4% | 77.8% | 114% | 103% | 90.8% | 80.6% | 105% | 104% | 88.9% | 97.1% | 108% | 111% | 109% | 104% | 121% | 110% | 103%
3 | COc1cccc(-c2nc(-c3ccc(NS(=O)(=O)c4ccccc4)cc3)[nH]c2-c2ccnc(Br)c2)c1 | 10.5% | 32.1% | 28.4% | 11.8% | 46.3% | 11.9% | 18.3% | 28.4% | 18.9% | 4.8% (active) | 8.32% (active) | 33.4% | 48.3% | 34.2% | 63.1% | 44.6% | 30.2% | 7.88% (active) | 40.8%
4 | CN(C)CCNc1nc2ccccc2c2c(=O)c3cc(F)ccc3sc12 | 87.3% | 67.7% | 50.8% | 25.2% | 55.4% | 21.4% | 14% | 17.6% | 24.4% | -3.39% (active) | -23.5% (active) | 40.2% | 76.9% | 29.9% | 77.1% | 49% | 38.1% | 47.8% | 38.3%
5 | COc1ccc(CNC(=O)[C@H](O)[C@@H](N)Cc2ccccc2)cc1 | 123% | 99.8% | 97.5% | 92% | 102% | 107% | 90.7% | 90.8% | 102% | 107% | 93.4% | 108% | 98% | 104% | 110% | 109% | 119% | 102% | 109%
6 | Cc1nn(-c2ccccc2)c(-n2ccnc2)c1/C=N/Nc1nc(-c2ccc(F)cc2)cs1 | 98.1% | 49.5% | 80.3% | 51.2% | 98.3% | 78.9% | 80% | 71.8% | 70.1% | 48.3% | 49% | 76.1% | 105% | 56% | 81.4% | 87.4% | 84.8% | 82.9% | 79.2%
7 | CN1CCN(CC(=O)N2c3cccc4cccc(c34)N(C(=O)CN3CCN(C)CC3)C2c2cn(-c3ccccc3)nc2-c2cccc([N+](=O)[O-])c2)CC1 | -47.6% (active) | 17.8% | -21.5% (active) | 26.2% | -19.4% (active) | -31.1% (active) | 14.4% | 44.6% | -32% (active) | -11.6% (active) | -17.2% (active) | -8.45% (active) | 20.5% | -21.8% (active) | -14.4% (active) | 4.75% (active) | -57.6% (active) | 28.6% | 72.4%
8 | COc1ccc(C(=O)COC(=O)[C@H](C[Se][Se]C[C@H](NC(=O)c2ccc(Br)cc2F)C(=O)OCC(=O)c2ccc(OC)cc2)NC(=O)c2ccc(Br)cc2F)cc1 | -93.8% (active) | -69.4% (active) | -79.9% (active) | -95.4% (active) | -79.6% (active) | -86.9% (active) | -83.2% (active) | -23.8% (active) | -25.4% (active) | -1.84% (active) | -17.1% (active) | -64.2% (active) | -68.2% (active) | -87.9% (active) | -91.9% (active) | -86.1% (active) | -86.3% (active) | -6.55% (active) | -60% (active)
9 | CN(C)CCN1CCN(c2ncccc2C2Nc3ccccc3-n3cccc32)CC1 (centres undefined) | 124% | 102% | 101% | 77.8% | 103% | 105% | 85.4% | 86.7% | 102% | 98.2% | 98.3% | 101% | 100% | 113% | 107% | 105% | 115% | 95.7% | 104%
10 | O=S(=O)(Nc1ccc(-c2nc(-c3cccc(OCCN4CCOCC4)c3)c(-c3ccnc(Br)c3)[nH]2)cc1)c1ccccc1 | 24.8% | 50.2% | 51.5% | 20.5% | 48.2% | 27.1% | 28.2% | 53% | 15.1% | 8.11% (active) | -18.7% (active) | 32.3% | 54.5% | 40.6% | 59.1% | 43.7% | 46.1% | 0.194% (active) | 54.1%
11 | CNCCCNc1nc2ccccc2c2c(=O)c3cc(OC)ccc3sc12 | 113% | 87.4% | 78.4% | 52.4% | 98.8% | 70.5% | 61.7% | 56.5% | 11.9% | 48.3% | -30.2% (active) | 72.7% | 92.2% | 61.2% | 84.9% | 68.1% | 75.7% | 75% | 80.6%
12 | NCCCNc1nc2ccccc2c2c(=O)c3cc(F)cc(Cl)c3sc12 | 105% | 91.9% | 82.7% | 58.4% | 106% | 61.9% | 63.1% | 66.3% | 6.83% (active) | 77.7% | -17.3% (active) | 5.77% (active) | 96.6% | -65.3% (active) | 102% | 80% | 102% | 88.3% | 85.5%
13 | CCN(CC)CCNc1nc2ccccc2c2c(=O)c3cc(Cl)ccc3sc12 | 89% | 74.9% | 66.7% | 43.7% | 80.1% | 47.6% | 22.6% | -7.91% (active) | 7.05% (active) | 25.1% | -2.52% (active) | 64.4% | 81.6% | 46.5% | 54% | 56.1% | 51.3% | 67.6% | 27.1%
14 | CNCCCNc1nc2ccccc2c2c(=O)c3cc(F)ccc3sc12 | 91% | 64.7% | 58.7% | 20.8% | 43.3% | 10.9% | -60.9% (active) | 28% | -3.67% (active) | -27.9% (active) | -35.9% (active) | 28% | 66.3% | 19.9% | 75.4% | 41.4% | -1% (active) | 37.8% | 21.4%
15 | CCc1cccc2c1S/C(=C/c1ccc(Cl)cc1)C2=O | 105% | 95% | 90.5% | 70.7% | 170% | 91.3% | 87.3% | 113% | 98% | 88.8% | 79% | 101% | 100% | 93.5% | 85.7% | 65.6% | 104% | 88% | 101%
16 | O=C(N/N=C/[C@H](O)[C@H](O)[C@H](O)CO)c1ccc(NC(=O)c2cccnc2)cc1 | 118% | 105% | 94.5% | 83.7% | 104% | 109% | 94.1% | 99.3% | 99.2% | 109% | 99.9% | 102% | 102% | 110% | 110% | 107% | 118% | 98.4% | 109%
